± gives the standard deviation of the averaged measurements. The full data set covers some 5,400 targets. This sample favours those with the largest changes.

The assay concerns the target T1, UniProt O00255|O00255-2|O00255-3.
T1 sequence (whole entry): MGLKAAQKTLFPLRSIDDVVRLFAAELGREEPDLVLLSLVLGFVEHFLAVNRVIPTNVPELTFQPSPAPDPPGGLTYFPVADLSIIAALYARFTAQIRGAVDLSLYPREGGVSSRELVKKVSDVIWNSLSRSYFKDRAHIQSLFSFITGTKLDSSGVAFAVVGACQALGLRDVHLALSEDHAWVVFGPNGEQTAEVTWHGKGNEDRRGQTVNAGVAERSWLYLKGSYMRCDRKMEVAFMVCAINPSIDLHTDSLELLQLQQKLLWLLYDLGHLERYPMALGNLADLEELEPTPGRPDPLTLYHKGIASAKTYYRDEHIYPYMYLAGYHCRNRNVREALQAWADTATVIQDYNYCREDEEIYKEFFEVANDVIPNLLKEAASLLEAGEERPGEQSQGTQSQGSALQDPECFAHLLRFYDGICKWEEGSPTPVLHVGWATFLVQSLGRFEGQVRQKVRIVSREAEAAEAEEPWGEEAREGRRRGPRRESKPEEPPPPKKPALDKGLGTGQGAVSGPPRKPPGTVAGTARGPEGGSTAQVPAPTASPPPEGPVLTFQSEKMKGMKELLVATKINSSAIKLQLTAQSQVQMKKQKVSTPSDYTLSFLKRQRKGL
The experiment in a line: NP40-soluble protein abundance relative to vehicle (solubility fold change) (ratio); higher = more soluble protein in presence of GTP. The protocol:
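Solubility proteome profiling in Jurkat crude lysate. Lysate was treated with Mg-GTP (0.1-10 mM) for 10 min at room temperature and 3 min at 37 °C, then solubilised with 0.8% NP40 and benzonase, followed by ultracentrifugation. Proteins were quantified by TMT10 LC-MS/MS; the value is the NP40-soluble abundance relative to the NP40-processed vehicle, from 3 independent experiments.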

For `Nc1nc2c(ncn2[C@@H]2O[C@H](COP(=O)(O)OP(=O)(O)OP(=O)(O)O)[C@@H](O)[C@H]2O)c(=O)[nH]1` [guanosine triphosphate], the NP40-soluble protein abundance by setting is: (concentration: 0.1mM) 1.05 ± 0.044; (concentration: 0.5mM) 1.04 ± 0.043; (concentration: 1mM) 1.04 ± 0.065; (concentration: 2mM) 1.07 ± 0.023; (concentration: 4mM) 1.16 ± 0.069; (concentration: 6mM) 1.14 ± 0.025. For the same compound, the NP40-soluble protein abundance reads like this: (concentration: 8mM) 1.2 ± 0.016; (concentration: 10mM) 1.21 ± 0.023.

These data come from the supplement of paper PMC6411743.
